Assays:
Experiment in all cases: thermal shift delta Tm vs DMSO control; higher = stronger stabilization (binding)
Conditions in all cases: 12.5 µM; protein concentration 2 µM
LOC_OS01G01410-cb001 = system: LOC_OS01G01410-cb001
Outline: (§1)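 Thermal shift values come from differential scanning fluorimetry on purified rice kinase domains made in E. coli, with melting temperatures obtained from Boltzmann fits. Samples of 19.5 μl held 2 μM kinase, 100 mM potassium phosphate pH 7.5, 150 mM NaCl, 10% glycerol, 5 × SYPRO Orange and compound in DMSO, and were heated from 25°C to 95°C at 0.05°C/s. Each shift is a triplicate mean relative to the DMSO-only protein sample.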

LOC_OS01G02750-cb003 = system: LOC_OS01G02750-cb003
Outline: as §1

LOC_OS01G10900-cb004 = system: LOC_OS01G10900-cb004
Outline: as §1

LOC_OS01G13800-cb001 = system: LOC_OS01G13800-cb001
Outline: as §1

LOC_OS01G14860-cb001 = system: LOC_OS01G14860-cb001
Outline: as §1

LOC_OS01G21960-cb002 = system: LOC_OS01G21960-cb002
Outline: as §1

LOC_OS01G39600-cb002 = system: LOC_OS01G39600-cb002
Outline: as §1

LOC_OS01G48390-cb002 = system: LOC_OS01G48390-cb002
Outline: as §1

LOC_OS01G51400-cb002 = system: LOC_OS01G51400-cb002
Outline: as §1

LOC_OS01G52050-cb004 = system: T1, LOC_OS01G52050-cb004
T1 sequence (whole entry): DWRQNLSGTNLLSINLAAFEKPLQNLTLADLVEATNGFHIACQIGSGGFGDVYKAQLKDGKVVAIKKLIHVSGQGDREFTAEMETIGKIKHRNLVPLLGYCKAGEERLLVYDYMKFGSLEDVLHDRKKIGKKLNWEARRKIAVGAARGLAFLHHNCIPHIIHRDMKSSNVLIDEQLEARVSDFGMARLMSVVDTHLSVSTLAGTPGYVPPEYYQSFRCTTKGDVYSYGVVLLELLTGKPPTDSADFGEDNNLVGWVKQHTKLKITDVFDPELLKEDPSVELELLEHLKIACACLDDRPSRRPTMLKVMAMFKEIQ
Outline: as §1

LOC_OS01G57100-cb003 = system: LOC_OS01G57100-cb003
Outline: as §1

LOC_OS01G60330-cb001 = system: LOC_OS01G60330-cb001
Outline: as §1

LOC_OS01G60700-cb002 = system: LOC_OS01G60700-cb002
Outline: as §1

LOC_OS01G63280-cb003 = system: LOC_OS01G63280-cb003
Outline: as §1

LOC_OS01G67340-cb003 = system: LOC_OS01G67340-cb003
Outline: as §1

LOC_OS01G70970-cb002 = system: LOC_OS01G70970-cb002
Outline: as §1

LOC_OS02G07810-cb001 = system: LOC_OS02G07810-cb001
Outline: as §1

LOC_OS02G08530-cb003 = system: LOC_OS02G08530-cb003
Outline: as §1

LOC_OS02G14120-cb001 = system: LOC_OS02G14120-cb001
Outline: as §1

LOC_OS02G17970-cb001 = system: LOC_OS02G17970-cb001
Outline: as §1
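Note: purified Escherichia coli-expressed rice kinase domain construct.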

Row | Structure (SMILES) | thermal shift delta Tm (LOC_OS01G01410-cb001) [°C] | thermal shift delta Tm (LOC_OS01G02750-cb003) [°C] | thermal shift delta Tm (LOC_OS01G10900-cb004) [°C] | thermal shift delta Tm (LOC_OS01G13800-cb001) [°C] | thermal shift delta Tm (LOC_OS01G14860-cb001) [°C] | thermal shift delta Tm (LOC_OS01G21960-cb002) [°C] | thermal shift delta Tm (LOC_OS01G39600-cb002) [°C] | thermal shift delta Tm (LOC_OS01G48390-cb002) [°C] | thermal shift delta Tm (LOC_OS01G51400-cb002) [°C] | thermal shift delta Tm (LOC_OS01G52050-cb004) [°C] | thermal shift delta Tm (LOC_OS01G57100-cb003) [°C] | thermal shift delta Tm (LOC_OS01G60330-cb001) [°C] | thermal shift delta Tm (LOC_OS01G60700-cb002) [°C] | thermal shift delta Tm (LOC_OS01G63280-cb003) [°C] | thermal shift delta Tm (LOC_OS01G67340-cb003) [°C] | thermal shift delta Tm (LOC_OS01G70970-cb002) [°C] | thermal shift delta Tm (LOC_OS02G07810-cb001) [°C] | thermal shift delta Tm (LOC_OS02G08530-cb003) [°C] | thermal shift delta Tm (LOC_OS02G14120-cb001) [°C] | thermal shift delta Tm (LOC_OS02G17970-cb001) [°C]
1 | CCCNC(=O)c1cn2ncnc(Nc3cc(C(=O)NC4CC4)ccc3C)c2c1C | 0.17 | 0.08 | -0.05 | -0.27 | 0.01 | -0.06 | 0.07 | -0.01 | 0.04 | 0.26 | 0.66 | 0.41 | 0.99 | 0.33 | 0.18 | 0.12 | 0.08 | 0.8 | 0.54 | -0.21
2 | Cc1cccc(CC(=O)N2CCc3c2ccc(-c2cn(C)c4ncnc(N)c24)c3F)n1 | 1.17 | 6.31 | 2.32 | -0.12 | 0.28 | 0.3 | 0.17 | -0.13 | 0.48 | 1.35 | 1.41 | 0.28 | 1.1 | 5.6 | 3.56 | 0.24 | 0.39 | 0.71 | 1.09 | 1.12
3 | CC(C)NC(=O)COc1cccc(-c2nc(Nc3ccc4[nH]ncc4c3)c3ccccc3n2)c1 | 0.42 | 0.09 | 0.99 | 0.46 | 1.95 | 1.23 | -0.3 | 0.33 | -0.24 | 1.34 | 1.14 | 12.3 | 0.68 | 0.55 | 0.91 | 0.76 | 1.23 | 1.03 | 2.71 | 1.76
4 | CCS(=O)(=O)Nc1ccc2c(c1)/C(=C(/Nc1ccc(CN3CCCCC3)cc1)c1ccccc1)C(=O)N2 [Hesperadin] | 1.67 | 4.74 | 0.26 | -0.97 | 4.63 | 3.67 | 7.78 | 0.03 | 0.3 | 6.95 | 1.29 | 4.08 | 0.7 | 1.11 | 6.7 | 9.09 | 1.1 | 5.73 | 13 | 0.3
5 | COc1cc2ncnc(Oc3cccc(NC(=O)Nc4cc(C(C)(C)C(F)(F)F)on4)c3)c2cc1OC | 0.82 | 1.07 | 0.12 | 0.13 | 0.91 | 0.64 | 0.02 | 0.73 | 0.35 | 0.75 | 1.91 | 0.64 | 0.86 | 1.66 | 0.78 | 0.38 | 0.77 | 1.04 | 1.43 | 0.45
6 | O=C1Nc2ccccc2/C1=C1/Nc2ccccc2C1=O [Indirubin] | 1.5 | -0.12 | 3.43 | -0.14 | 3.18 | 0.67 | -4.22 | 0.94 | 0.43 | 0.55 | 0.93 | 1.8 | 2.12 | 0.55 | 0.71 | 0.76 | 1.4 | 1.85 | -0.51 | 0.97
7 | CC(=O)Nc1nc(C)c(-c2ccc(Cl)c(S(=O)(=O)NCCO)c2)s1 | 0.98 | 1.63 | 1.52 | 0.63 | 0.16 | 1.07 | -0.18 | 0.24 | 0.16 | 0.93 | 1.34 | 1.21 | 0.76 | 0.53 | 0.18 | 0.09 | 1.61 | 0.77 | 1.19 | 0.97
8 | CCn1nc(C2CCN(C(=O)CCO)CC2)nc1-c1cnc(N)c(-c2nnc(C(C)(C)C)o2)n1 | 0.39 | 0.51 | 0.81 | 0.46 | 2.91 | 1.09 | 2.31 | 0.07 | -0.09 | 1.14 | 0.59 | 0.91 | 1.19 | 1.82 | 1.55 | 1.96 | 1.55 | 2.73 | 5.17 | 1.34
9 | CNS(=O)(=O)C[C@H]1CC[C@H](N(C)c2[nH]cnc3nccc2-3)CC1 [Oclacitinib] | 0.92 | 1.16 | 0.3 | 0.42 | 2.09 | 0.79 | 1.81 | 2.77 | 0.26 | 1.43 | 1.69 | 4.38 | 1.12 | 2.6 | 2.18 | 1.16 | 0.11 | 2.49 | 4.19 | 1.21
10 | CNC(=O)c1nn(C)c2c1C(C)(C)Cc1cnc(Nc3ccc(N4CCN(C)CC4)cc3)nc1-2 | 2.97 | 4.29 | 7.64 | -1.53 | 0.36 | 1.9 | 0.04 | 1.65 | 0.17 | 5.55 | 1.59 | 0.33 | 0.69 | -0.14 | 1.14 | 0.87 | 0.68 | 1.93 | 4.82 | 0.05
11 | Cc1ccc(C(=O)Nc2ccc(Oc3cc4cnn(C)c4cc3-c3cn[nH]c3)c(F)c2)c(=O)n1-c1ccc(F)cc1 | 0.22 | 3.21 | 0.37 | 1.46 | 3.24 | 0.63 | 0.72 | 1.1 | 0.84 | 2.17 | 2.31 | 1.94 | 1.29 | 5.18 | 1.33 | 0.33 | 1.19 | 1.25 | 5.05 | 1.48
12 | COC1(c2sc3c(N4CCOCC4)nc(-c4cnc(N)nc4)nc3c2C)COC1 | 1.79 | -0.24 | 1.43 | 0.47 | 0.4 | 0.39 | 0.28 | 0 | -0.11 | 0.03 | 0.25 | 2.64 | 0.38 | -0.37 | 0.5 | 0.89 | 0.33 | 2.22 | 0.63 | 0.32
13 | COc1ccc(-c2ccc3c(N4CCOCC4)nc(N4C[C@@H](C)O[C@@H](C)C4)nc3n2)cc1CO | 0.64 | 0.68 | 0.83 | -0.38 | 0.08 | -0.07 | -0.02 | -0.04 | -0.03 | 0.27 | 0.55 | 0.67 | 0.28 | -0.12 | -0.53 | -0.02 | 0.61 | 0.4 | -0.18 | 0.46
